Screens: PubChem, several laboratories
Hits are enriched below; roughly 3.4% of the tested compounds scored in any of these assays.
ANO1 activ: TMEM16A chloride channel activators or potentiators, primary screen, cell-based, HTS | HEK293 TMEM16A/YFP-H148Q/I152L, iodide quench fluorescence; hits give low values | B-score at 10 µM | 340,000 tested, 0.3% active | AID 623877, 2012;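 active = fluorescence-ratio B-score plate-corrected deviation score at least 3 library SD below zero, with starting fluorescence score within 5 deviations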;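 note: channel opened by trigger with iodide after compound preincubation; score built on the fluorescence ratio of max minus min over baseline; more negative score means more quench and so TMEM16A activation or potentiation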
MEKK2 WT-MEK5: modulators of MEK5 binding to wildtype MEKK2, primary screen, biochemical, multiplex bead flow cytometry, Alexa488-MEK5; Mitogen-activated protein kinase kinase kinase 2 (Homo sapiens), Q9Y2U5; Alexa488-MEK5 binding to MEKK2 WT; actives lie on both sides; binding response (% of control), % at 10 µM; 290,000 tested, 1.1% active; in the data active = binding response below about 67% or above about 130%
TMEM16A inh: TMEM16A chloride channel inhibitors, primary screen, cell-based, HTS; Anoctamin-1 (Mus musculus), Q8BHY3; HEK293 TMEM16A/YFP iodide influx fluorescence, ionomycin; normalized B-score (activity score, 25-100; higher = stronger inhibition) at 10 µM; 310,000 tested, 1.2% active; AID 588511, 2011;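 active = ratio plate-corrected score three or more library SD toward inhibition, starting fluorescence score within five deviations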;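 note: score derived from kinetic fluorescence span divided by baseline fluorescence per well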
MEKK2mut PB1 HTS: MEK5 binding signal on mutant MEKK2 PB1, primary screen, biochemical, multiplex bead flow cytometry, Alexa488-MEK5 | 290,000 tested, 0.35% active | percent response, % at 10 µM | Alexa488-MEK5 binding to MEKK2 mutant | AID 1530, 2009; in the data active = percent response above about 24%, passing the limit was not always enough
MEKK3 PB1 HTS: modulators of MEKK3-MEK5 PB1 binding, primary screen, biochemical, wildtype MEKK3, multiplex bead flow cytometry, Alexa488-MEK5 | Mitogen-activated protein kinase kinase kinase 3 (Homo sapiens), Q99759 | bead-based flow cytometry, Alexa488-MEK5 binding to MEKK3; actives lie on both sides; 0 = blocked by unlabeled MEK5, 100 = vehicle | binding response (% of control), % at 10 µM | 290,000 tested, 1.4% active | AID 1529, 2009;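 active = binding response more than 3 SD above or below the average of its plate-row segment, actives on both sides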;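 note: Alexa488 bead fluorescence after subtracting the streptavidin-only scavenger bead signal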
NTR1 ag: agonists of human NTR1, primary screen, imaging, U2OS cells, beta-arrestin-GFP, high content | 330,000 tested, 0.17% active | NTR1-U2OS beta-arrestin-GFP spot imaging, agonist mode | activation, % at 20 µM | Neurotensin receptor type 1 (Homo sapiens), P30989;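 active = activation at or above 40% of the spot to cytoplasm intensity ratio, with at least 20 cells analyzed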;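 note: 0% = DMSO without peptide and 100% = 100 nM NTR1 peptide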
MEKK2wt confirm: modulators of MEK5 binding to wildtype MEKK2, confirmation, biochemical, single concentration, multiplex bead flow cytometry; shares compounds with MEKK3 PB1 HTS; Alexa488-MEK5 binding to MEKK2 WT; actives lie on both sides; binding response (% of control), % at 10 µM; 5,900 tested, 2.4% active; in the data active = binding response below about 16% or above about 210%; inactive = in between
MEKK2mut-MEK5: mutant MEKK2 PB1-MEK5 binding signal retest – biochemical, single concentration, multiplex bead flow cytometry, confirmation. shares compounds with MEKK3 PB1 HTS. Alexa488-MEK5 binding to MEKK2 mutant. percent response, % at 10 µM. 5,900 tested, 2% active. AID 1893, 2009; in the data active = percent response mostly above about 71%, no sharp cut-off; inactive = mostly below about 38%;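 note: higher means compound restores mutant binding toward wildtype level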
MEKK3 confirm: MEKK3 wild-type PB1 binding to MEK5, inhibitors, confirmation, biochemical, bead multiplex flow cytometry, single concentration, wildtype; shares compounds with MEKK3 PB1 HTS; AID 1894, 2009; binding response (% of control), % at 10 µM; Alexa488-MEK5 binding to MEKK3; hits give low values; 5,900 tested, 1.8% active;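 active = binding response below 72% of control, or above a set upper limit, though filed actives all read lower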;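 note: 100% = DMSO only wells and 0% = binding blocked by excess unlabeled MEK5; lower values mean stronger disruption of MEK5 binding to MEKK3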
* marks the source's active call; other numbers are inactive results; i = inactive; / = no result given; [ ] = another dose, or the depositor's remark.

SMILES	ANO1 activ	MEKK2 WT-MEK5	TMEM16A inh	MEKK2mut PB1 HTS	MEKK3 PB1 HTS	NTR1 ag	MEKK2wt confirm	MEKK2mut-MEK5	MEKK3 confirm
CSc1ccccc1NC(=O)CN(C)CC(=O)Nc1ccccc1C(F)(F)F	i	93	i	-13	103	1	/	/	/
O=C(Cc1ccon1)c1ccc(O)cc1O	i	97	i	-5	97	0	/	/	/
C=CCNC(=S)/N=c1/ccccn1CCC	i	82	i	-31	75*[inhibitor]	-1	107	3	101
O=C(Nc1cccc([N+](=O)[O-])c1)c1cccc(C(=O)Nc2cccc([N+](=O)[O-])c2)c1	i	97	i	2	93	2	/	/	/
CC12CCC(C(=O)NNc3ccccc3)(OC1=O)C2(C)C (centres undefined)	i	101	i	1	101	-1	/	/	/
Cc1ccc(NC(=S)NCc2ccc(S(N)(=O)=O)cc2)cc1Cl	i	97	i	-5	99	4	/	/	/
CCN(C(=O)CSc1nnc(C)n1-c1ccc(C)cc1)c1c(N)n(Cc2ccccc2)c(=O)[nH]c1=O	i	/	/	/	/	/	/	/	/
Cc1cccc(-n2c(SCC(=O)N3CCC(C(=O)O)CC3)nc3ccccc3c2=O)c1C	i	99	i	0	103	0	/	/	/
C#CCOCCOCCOCCNc1nc(N2CCN(C(=O)[C@H]([C@@H](C)CC)n3cc([C@@H](N)Cc4ccc(O)cc4)nn3)CC2)nc(N2CCN(C(=O)[C@H](CCCCN)n3cc([C@@H](N)CO)nn3)CC2)n1	/	171*	i	46	110	-1	189	132*	113
CCN1CCN(C(=S)Nc2ccc(Cl)c(Cl)c2)CC1	i	62*[inhibitor]	i	-3	64*[inhibitor]	1	111	10	104
Cc1ccc(Sc2ncccc2C(=O)NCC(c2ccc(F)cc2)N2CCOCC2)cc1C (centres undefined)	i	/	i	/	/	-1	/	/	/
c1ccc(CN2CCC(Nc3ncnc4sccc34)CC2)cc1	i	129	i	51*	105	-2	125	12	103
CC1CCN(CCCNC(=O)c2ccc(Cn3c(=S)[nH]c4ccc(Br)cc4c3=O)cc2)CC1	/	166*	i	38	103	4	190	50	108
COc1ccc(CCN(C)C(=O)CNC(=O)c2ccc3c(c2)OCO3)cc1OC	i	104	i	4	106	2	/	/	/
Cn1c(N)c(C(=O)COC(=O)CCC(=O)c2ccc(F)cc2)c(=O)n(C)c1=O	i	92	i	-2	92	0	/	/	/
O=C1S/C(=C/c2ccccc2)C(=O)N1CC(O)Cn1c2ccccc2c2ccccc21 (centres undefined)	i	91	i	-1	75*[inhibitor]	2	89	-6	81
Cc1cnc(C(=O)OCC(=O)Nc2cc(S(=O)(=O)N3CCOCC3)ccc2Cl)cn1	i	/	/	/	/	-1	/	/	/
CCn1c(SCC(=O)c2ccccc2)nc2sc3c(c2c1=O)CCN(C)C3	i	124	i	29	130*	4	104	0	104
CC1CN(C(=O)N2CCCCC2)CCN1C(=O)N1CCCCC1 (centres undefined)	i	102	i	0	101	0	/	/	/
COc1ccccc1NS(=O)(=O)c1cc(NC(=O)c2ccncc2)ccc1N1CCOCC1	i	95	i	-4	90	3	/	/	/
CC1=C(SCc2ccccc2)C(=O)c2ccccc2C1=O	i	/	/	/	/	/	/	/	/
COc1ccccc1C1C(C(C)=O)=C(O)C(=O)N1CCc1ccccc1 (centres undefined)	i	10*[inhibitor]	i	-17	42*[inhibitor]	3	110	5	106
O=Cc1cnc(N2CCN(Cc3ccccc3)CC2)s1	i	70	i	-45	68*[inhibitor]	0	117	12	101
COc1ccc(CNC(=O)C(OC(=O)c2ccco2)c2ccccc2)cc1 (centres undefined)	i	99	i	4	101	4	/	/	/
CO/N=C/NC(=O)NOCc1ncc(C(F)(F)F)cc1Cl	i	98	i	-2	100	0	/	/	/
SMILES	ANO1 activ	MEKK2 WT-MEK5	TMEM16A inh	MEKK2mut PB1 HTS	MEKK3 PB1 HTS	NTR1 ag	MEKK2wt confirm	MEKK2mut-MEK5	MEKK3 confirm
Cc1cccc(NC(=O)CN2C(=O)N/C(=C/c3ccc(C)o3)C2=O)c1	i	105	i	1	129*	/	103	4	99
CCOC(=O)C1=C(C)Nc2sc(C(=O)c3ccc(C)cc3)c(N)c2C1c1ccc(C(=O)OC)cc1 (centres undefined)	i	109	i	1	149*	2	98	-3	101
CN(C)CCCN(C(=O)CCc1ccccc1)c1nc2c(F)cccc2s1	i	118	i	-1	98	1	/	/	/
Cc1ccc(NC(=O)CN2C(=O)N/C(=C/c3ccc(C)s3)C2=O)cc1	i	104	i	1	129*	-1	98	0	103
CC(CN1CCOCC1)C(=O)O (centres undefined)	i	127	i	11	126*	0	97	-2	101
COc1ccc(OC)c(-c2nc(C(=O)NC3CCN(Cc4ccccc4)CC3)cc3c2[nH]c2ccccc23)c1	i	146*	i	24*	104	-1	153	40	111
COc1ccc(CC(=O)Nc2cc(Cl)ccc2N2CCCC2)cc1	i	101	i	3	103	4	/	/	/
